Screening results as filed in PubChem.
Rows were chosen to be rich in hits. Some 1.6% of all compounds tested hit in one or more screens of this group.
Arbovirus inh: antivirals against arbovirus infection, primary screen, cell-based, full library, 10K replicate subset | arbovirus infection cell-based antiviral screen | inhibition, % at 10 µM | 0.37% of 200,000 active; in the data active means inhibition above about 30%
S1P3 antag: S1P3 receptor antagonists, primary screen, cell-based; 0.27% of 170,000 active; Sphingosine 1-phosphate receptor 3 (Homo sapiens), Q99500; CHO S1P3 NFAT-BLA reporter, FRET fluorescence, antagonist mode; inhibition, % at 4.98 µM;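 active means inhibition above the plate cutoff, the mean inhibition of test wells on that plate plus 3 SD, cut at about 28% in these data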;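 further: cells challenged with S1P at its EC80 of 0.8 µM; blue over green emission ratio from cleaved BLA substrate after 4 h stimulation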
Target sequence (Q99500 whole entry, looked up): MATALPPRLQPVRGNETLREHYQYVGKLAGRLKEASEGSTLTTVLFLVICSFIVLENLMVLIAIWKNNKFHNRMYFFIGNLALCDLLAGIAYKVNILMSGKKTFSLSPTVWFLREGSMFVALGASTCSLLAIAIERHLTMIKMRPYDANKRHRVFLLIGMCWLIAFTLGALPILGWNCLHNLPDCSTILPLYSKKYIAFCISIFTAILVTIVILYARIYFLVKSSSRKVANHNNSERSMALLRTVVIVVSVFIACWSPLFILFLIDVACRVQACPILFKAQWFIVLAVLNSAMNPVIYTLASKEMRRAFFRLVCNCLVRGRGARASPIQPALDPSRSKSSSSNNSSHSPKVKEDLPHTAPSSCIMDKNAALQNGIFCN
p97 ATPase inh: inhibitors of human p97 ATPase, primary screen, biochemical. Transitional endoplasmic reticulum ATPase (Homo sapiens), P55072. recombinant p97 ATPase, Kinase-Glo ATP luminescence, 3 h. inhibition, % at 8 µM. 0.42% of 220,000 active; in the data active means inhibition above about 15%
S1P4 agonist: S1P4 receptor agonists, primary screen, cell-based; Sphingosine 1-phosphate receptor 4 (Homo sapiens), O95977; S1P4-expressing cell line, agonist reporter assay; activation, % at 4.98 µM; 0.35% of 220,000 active; AID 1509, 2009; in the data active means activation above about 11%
DTT redox prof: compounds producing H2O2 with reducing agent – biochemical, NIH compound library profiling, artefact control for MLSCN library redox annotation, primary screen | DTT-dependent redox cycling H2O2, phenol red/HRP absorbance; 100% = 100 µM peroxide control, 0% = buffer | activation, % at 10 µM | 0.03% of 200,000 active;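 active means activation of at least 50% relative to the plate's high and low controls in the primary single-dose screen; inactive means activation below 50%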;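 further: compound incubated with DTT at 0.8 mM final as the reducing agent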
S1P4 antagonist: S1P4 receptor antagonists, primary screen, cell-based. Sphingosine 1-phosphate receptor 4 (Homo sapiens), O95977. S1P4-expressing cells, antagonist mode, reporter read-out. inhibition, % at 4.98 µM. 0.26% of 220,000 active; in the data active means inhibition above about 29%
p97 inh conf: p97 ATPase inhibitors, retest, confirmation, biochemical | 44% of 760 active | shares compounds with p97 ATPase inh | inhibition, % at 8 µM | recombinant p97 ATPase, Kinase-Glo ATP luminescence;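 active means percent inhibition of p97 ATPase above a set limit, the primary screen's mean plus 3 SD, cut at about 15% in these data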
Each line names hits and unclear results; the compound was inactive in the other large screens (follow-up assays come after a bar, where shown).

COc1ccc(CNC(=O)c2cccc(-c3ccc(C)c4ccccc34)n2)cc1	none
O=C(NCCCO)c1ccc2nc(-c3ccco3)c(-c3ccco3)nc2c1	none
COc1ccc(CCNC2CC(=O)N(CCc3ccc(OC)c(OC)c3)C2=O)cc1OC (stereo unspecified)	none
CCn1c(CCC(=O)O)nc2cc(S(=O)(=O)N(C)C)ccc21	none
CN(C)S(=O)(=O)c1ccc2c(c1)nc(CCC(=O)O)n2C	p97 ATPase inh 15.7 | p97 inh conf inactive
O=S(=O)(c1ccc(NC(=S)N/N=C/c2ccc(O)c(O)c2)cc1)N1CCOCC1	p97 ATPase inh 18.7 (no result: Arbovirus inh, DTT redox prof) | p97 inh conf 21.0
CCOC(=O)N1CCN(S(=O)(=O)/C=C/c2ccccc2)CC1	none
CCOc1cc(/C=C2/SC(=Nc3ccccc3)N(Cc3cccnc3)C2=O)ccc1OCC#N	none (no result: S1P3 antag)
Nc1nc(N2CCOCC2)cc(=O)[nH]1	none (no result: S1P3 antag)
COc1ccc(S(=O)(=O)O/N=C2\CCCc3ccccc32)cc1	p97 ATPase inh 17.6 (no result: S1P3 antag) | p97 inh conf inactive
Cc1cc(OC(=O)c2ccc(S(=O)(=O)N(C)C)cc2)c([N+](=O)[O-])c(=O)[nH]1	p97 ATPase inh 16.1 | p97 inh conf inactive
Cc1cc(NC(=O)CCSc2ccc(Cl)cc2)no1	none
CS(=O)(=O)c1sc(C#N)c2c1C(=O)CC(c1ccccc1)C2 (stereo unspecified)	p97 ATPase inh 25.2 (no result: Arbovirus inh, DTT redox prof) | p97 inh conf 21.6
O=C(CCl)Nc1nc(-c2ccco2)c(-c2ccco2)s1	p97 ATPase inh 17.9 | p97 inh conf 42.4
CC1=NN(Cc2ccccc2)C(=O)C1	p97 ATPase inh 21.2 | p97 inh conf inactive
Cc1ccc2[nH]cc(C(=O)CCl)c2c1	p97 ATPase inh 33.2 | p97 inh conf 46.5
Cn1cc([N+](=O)[O-])c(C(=O)Nc2nc(-c3ccc(Cl)cc3)cs2)n1	none (no result: S1P3 antag)
Cc1ccc(C)n1Cc1ccc(C(=O)O)cc1	p97 ATPase inh 27.9 (no result: S1P3 antag) | p97 inh conf inactive
CC(=O)Nc1cccc(-c2nc3ccc(NC(C)=O)cc3s2)c1	p97 ATPase inh 15.7 | p97 inh conf inactive
CCN(CC)c1cc(C)c2cc(NC(=O)CNC(C)=O)ccc2n1	p97 ATPase inh 25.5 (no result: S1P3 antag) | p97 inh conf inactive
CCOC(=O)CC1C(=O)NCCN1C(=O)c1cc2c(=O)n3cccc(C)c3nc2s1 (stereo unspecified)	none
O=C(NCCCN1CCC(Cc2ccccc2)CC1)C1CCC(=O)N1C1CCCC1 (stereo unspecified)	none
CC1=NN(c2ccccc2)C(=O)C1	p97 ATPase inh 20.5 | p97 inh conf inactive
Cc1ccc(C)c(NC(=O)c2cnc3n(c2=O)CCS3)c1	p97 ATPase inh 29.2 | p97 inh conf 19.8
Cc1c(NC(=O)c2cc(-n3cnnc3)ccc2Cl)cccc1-c1nc2ccccc2s1	none (no result: S1P3 antag)
Nc1c(C(=O)O)sc2nc(-c3ccccc3)cc(-c3ccccc3)c12	p97 ATPase inh 22.5 (no result: Arbovirus inh, DTT redox prof) | p97 inh conf inactive
Cc1ccc(C(=O)NCCN2C3=NC[C@@H](Cc4ccccc4)N3C[C@H]2Cc2ccc(O)cc2)cc1Br	p97 ATPase inh 19.8 | p97 inh conf inactive
CCSc1nc2ccccc2c(=O)n1CCc1ccc(OC)c(OC)c1	none (no result: Arbovirus inh, DTT redox prof)
O=C(Oc1ccc2[nH]cc(CCN3C(=O)c4ccccc4C3=O)c2c1)c1ccco1	none
COc1cc(SC)ccc1C(=O)Nc1ccc(C)cc1	none
CC(C)c1ccc(/C=N/NC(=O)C(=O)NCCCN2CCOCC2)cc1	none
Fc1ccc(-c2cc(C(F)(F)F)n3ncnc3n2)cc1	none
Cc1cccc(OCCCC(=O)Nc2ccc(S(N)(=O)=O)cc2)c1	p97 ATPase inh 16.9 | p97 inh conf inactive
FC(F)(F)c1nnc2c(Sc3ccccn3)nc3ccccc3n12	p97 ATPase inh 18.7 (no result: S1P3 antag) | p97 inh conf inactive
CCn1c(/C=C/N(C(C)=O)c2ccccc2)[n+](CCCS(=O)(=O)[O-])c2cc(Cl)c(Cl)cc21	p97 ATPase inh 18.4 | p97 inh conf inactive
Cc1ccc2c(C(=O)CCl)c(C)[nH]c2c1	p97 ATPase inh 36.5 (no result: Arbovirus inh, DTT redox prof) | p97 inh conf 39.8
COc1ccc(OC)c2c1C(=O)c1ccccc1C2=O	none (no result: S1P3 antag)
COc1cccc(CNC(=S)Nc2cc(C)ccc2C)c1	none
N#C/C(=C1/C(=O)Nc2ccc(Br)cc21)c1ccccn1	none
COc1ccc2nc3ccccc3nc2c1N	p97 ATPase inh 25.6 (no result: Arbovirus inh, DTT redox prof) | p97 inh conf inactive
Nc1c(C(=O)OCC2CCCO2)c2nc3ccccc3nc2n1C1CCCC1 (stereo unspecified)	p97 ATPase inh 16.8 | p97 inh conf inactive
COc1ccc(-c2cc(=O)c3cc(OC)ccc3o2)cc1	none
COc1ccccc1-c1nnc(Sc2nc([N+](=O)[O-])nn2C)o1	p97 ATPase inh 15.6 (no result: S1P3 antag) | p97 inh conf 23.5
CC(C)C(=O)OCc1cn(-c2ccc(Cl)c(Cl)c2)nn1	none
O=[N+]([O-])c1ccc2c(c1)c(-c1ccccc1)nc1nncn12	p97 ATPase inh 34.2 | p97 inh conf inactive
CN(C)CCC(O)(c1ccccc1)c1ccccc1	none (no result: S1P3 antag)
CC(C)(C)c1ccc(C(=O)NNC(=S)NCC2CCCO2)cc1 (stereo unspecified)	none
CN(CCC#N)C(=O)CSc1nc2scc(-c3ccccc3)c2c(=O)[nH]1	p97 ATPase inh 15.9 | p97 inh conf inactive
Cc1cc(Nc2nc3ccccc3nc2Cl)n(-c2ccccc2C)n1	p97 ATPase inh 14.9 (no result: S1P3 antag) | p97 inh conf inactive
Cn1c(-c2ccccc2)c(C(=O)CCl)c2ccccc21	p97 ATPase inh 34.4 | p97 inh conf 34.4
CCn1c(-c2ccccc2)c(C(=O)CCl)c2ccccc21	p97 ATPase inh 32.0 | p97 inh conf 35.9
CCn1cc(C(C)NC(=O)Nc2ccccc2C(=O)OC)c(C)n1 (stereo unspecified)	none
CN1CCN(S(=O)(=O)c2ccc(NC(=O)COc3ccccc3Cl)cc2)CC1	none
CN(C)/C=C/c1c([N+](=O)[O-])c2ccc(O)cc2n1-c1ccccc1	p97 ATPase inh 25.6 (no result: Arbovirus inh, DTT redox prof) | p97 inh conf inactive
CC(C)(C)c1ccc(C(=O)NCC(=O)N/N=C/c2ccccc2OCC(=O)O)cc1	none
CCOC(=O)CNc1ccc(C(=O)OCC)cc1[N+](=O)[O-]	none
O=C(COc1ccc(-c2ccccc2)cc1)NNC(=O)NC1CCCCC1	none
CCc1ccc(O)c(N=Cc2ccccc2O)c1	none
Cc1cnc(NC(=O)c2nn(C)cc2[N+](=O)[O-])s1	none
